From PubChem
Shown are actives, neighbours in structure and some others; about 6.5% of the full set was active somewhere.
MARV entry inh: blocks Marburg virus binding to or entry into cells. AID 540276. Marburg virus pseudotyped entry inhibition, cell reporter. hit rate 1.8% among 300,000. Potency, µM (series often up to 37.8 µM), inactives show top-dose activity change, negative = inhibition, hits mostly inhibitors; calls by dose curve; tested in HEK293 cells; further: potency means the concentration at half of the fitted maximal effect
VACV Venus inh: vaccinia inhibition (Venus reporter); Vaccinia virus Venus reporter expression, fluorescence; Potency, µM (series often up to 36.5 µM), for the others: top-dose activity change, negative = inhibition, hits mostly inhibitors; hit rate 0.46% among 330,000; calls by dose curve; tested in A549 cells; further: potency means the concentration at half of the fitted maximal effect; nearly all actives have a fitted effect of over 30% in size
HCMV inh: human cytomegalovirus inhibition; activity change, negative = inhibition, % at 57.5 µM; HFF cells, HCMV-luciferase reporter, 72 h; stronger effect = lower value; AID 1259415; hit rate 4.5% among 410,000; in the data active means activity change below about -60%; inconclusive means no clear call, values can overlap the other calls; inactive means above about -39%
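Human foreskin fibroblasts infected with luciferase-reporter HCMV at MOI 1 PFU/cell, compounds at two doses. Luciferase measured 72 h post infection; normalized to buffer-only basal and Salinomycin (10uM) controls.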
FMDV inh: blocks foot and mouth disease virus; FMDV antiviral cell-based qHTS; Potency, µM (titrated, usually from 57.9 µM), for inactives: at the top dose activity change, negative = inhibition, usual class: inhibitors; hit rate 1.2% among 410,000; calls by dose curve; tested in HEK293T cells; further: read-out not given here; potency means the concentration at half of the fitted maximal effect; nearly all actives have a fitted effect of over 45% in size
Lassa entry inh: blocks Lassa virus binding to or entry into cells. Lassa virus pseudotype entry inhibition, cell reporter. Potency, µM (highest dose often 37.9 µM), for the others: top-dose activity change, negative = inhibition, most hits filed as inhibitors. hit rate 1.2% among 300,000; calls by dose curve; tested in HEK293 cells; further: potency means the concentration at half of the fitted maximal effect; nearly all actives have a fitted effect of over 50% in size
VACV mCherry inh: inhibitors of vaccinia virus infection (mCherry reporter signal). Vaccinia virus mCherry reporter infection, fluorescence. Potency, µM (highest dose often 36.5 µM), for the others: top-dose activity change, negative = inhibition, usual class: inhibitors. hit rate 0.63% among 310,000. AID 720579; calls by dose curve; tested in A549 cells; further: potency means the concentration at half of the fitted maximal effect; nearly all actives have a fitted effect of over 35% in size
* marks the source's active call; other numbers are inactive results; [ ] = another dose, or the depositor's remark. On the % scale 0 is the no-effect control and ±100 the full control effect.

Results for O=C(O)c1ccccc1Nc1ccccc1C(=O)O ?
MARV entry inh: 8.4%; HCMV inh: 22.7; FMDV inh: 11.2%; Lassa entry inh: 2.1%

What do the screens show for `COc1ccc(F)c(CN2CCC3(CCC(CNC(=O)c4cc(C)nn4C)O3)CC2)c1` (stereo unspecified)?
VACV Venus inh: -10.3%; FMDV inh: -23.5%; VACV mCherry inh: -16.4%

Results for CN1C2CCC1CC(OC(c1ccc(F)cc1)c1ccc(F)cc1)C2 (stereo unspecified) ?
VACV Venus inh: -21.5%; FMDV inh: -11.1%; VACV mCherry inh: -13.7%

What do the screens show for `S=C(NCCSCc1ccccc1Cl)Nc1ccccc1`?
MARV entry inh: inconclusive; VACV Venus inh: -25.3%; HCMV inh: -21.5; FMDV inh: 49.8%; Lassa entry inh: inconclusive; VACV mCherry inh: -28.0%

How did O=C(c1ccc([N+](=O)[O-])cc1)N1CCOC12CCN(c1ncc(C(F)(F)F)cc1Cl)CC2 do in these assays?
MARV entry inh: -3.4%; VACV Venus inh: -3.8%; HCMV inh: 11.8; FMDV inh: inconclusive; Lassa entry inh: -2.3%; VACV mCherry inh: -4.7%[1.46 µM]

How did O=C(Nc1cccc(Cl)c1)Nc1ccc2nc(-c3ccc(F)c(Cl)c3)nn2c1 do in these assays?
HCMV inh: 79.9

Results for O=C(c1cnn(-c2nccc(-c3ccccc3C(F)(F)F)n2)c1C1CC1)N1CCN(CCO)CC1 ?
VACV Venus inh: 3.1%; FMDV inh: -7.0%; VACV mCherry inh: -7.9%

Results for O=C(c1ccc2c(=O)n(CCc3ccccc3)c(=O)[nH]c2c1)N1CCN(c2ccccc2)CC1 ?
MARV entry inh: 9.6%[46.1 µM]; VACV Venus inh: -1.7%; FMDV inh: -26.1%; Lassa entry inh: inconclusive; VACV mCherry inh: -4.1%

Results for C[C@@H]1CN([C@H](C)CO)C(=O)c2cc(NC(=O)Nc3ccc(C(F)(F)F)cc3)ccc2O[C@H]1CN(C)Cc1ccc(Cl)c(Cl)c1 ?
VACV Venus inh: 10µM*; HCMV inh: -96.6*; FMDV inh: -18.0%; VACV mCherry inh: inconclusive

Results for CC(=O)Oc1ccc(N(C(C)=O)S(=O)(=O)c2cccs2)c2ccccc12 ?
MARV entry inh: 11.6µM*; VACV Venus inh: 2.3%; HCMV inh: -24.1; FMDV inh: 15.8µM*; Lassa entry inh: 13.7%[14.3 µM]; VACV mCherry inh: -2.4%

What do the screens show for `COc1cc(Cl)nn(-c2ccccc2)c1=O`?
MARV entry inh: inconclusive; VACV Venus inh: -6.7%; HCMV inh: -38.7; FMDV inh: -1.2%; Lassa entry inh: -6.2%; VACV mCherry inh: -9.9%

What do the screens show for `Cc1ccsc1C(=O)C1CCCN(Cc2cn(C)nc2C)C1` (stereo unspecified)?
MARV entry inh: -7.0%[46.1 µM]; VACV Venus inh: 4.2%; HCMV inh: 2.5; FMDV inh: -1.6%; Lassa entry inh: 2.8%; VACV mCherry inh: -2.5%

How did COCCn1c(=O)c(-c2ccccc2)nc2cnc(Nc3cccc(OC)c3)nc21 do in these assays?
FMDV inh: -16.5%

Results for Cc1cc(-c2ccc(C)c(S(=O)(=O)NCc3ccc(Br)cc3)c2)on1 ?
HCMV inh: -64.2*; FMDV inh: -7.0%

How did O=C(CN(c1cc(C(F)(F)F)ccc1Cl)S(=O)(=O)c1ccccc1)NCCc1ccccc1 do in these assays?
MARV entry inh: -5.9%[46.1 µM]; VACV Venus inh: -19.9%; HCMV inh: -70.4*; FMDV inh: 13.4%; Lassa entry inh: -1.8%[46.1 µM]; VACV mCherry inh: -15.8%

Results for CCc1ccc(NC(=O)CC2C(=O)N(c3ccccc3)C(=O)N2C(C)C)cc1 (stereo unspecified) ?
VACV Venus inh: -11.5%; HCMV inh: -4.2; FMDV inh: 32.1%; Lassa entry inh: -3.0%[46.1 µM]; VACV mCherry inh: -6.2%

How did COc1ccc(NC(=O)CSc2nc3ccccc3nc2Cc2ccc(C)cc2)cc1Cl do in these assays?
VACV Venus inh: -18.6%; HCMV inh: 1.3; FMDV inh: -0.4%; Lassa entry inh: 13.2%[46.1 µM]; VACV mCherry inh: -9.6%

How did Cc1ccc(SCc2cc(=O)[nH]c(N3CCN(Cc4ccc5c(c4)OCO5)CC3)n2)cc1 do in these assays?
MARV entry inh: 3.2%[46.1 µM]; VACV Venus inh: -7.9%; HCMV inh: -62.5*; FMDV inh: -22.7%; Lassa entry inh: 8.2%

How did COc1ccc(NC(=S)N2CCN(C/C=C/c3ccccc3)CC2)cc1 do in these assays?
MARV entry inh: inconclusive; VACV Venus inh: -29.5%; HCMV inh: -64.6*; FMDV inh: 15.4%; Lassa entry inh: -6.0%[46.1 µM]; VACV mCherry inh: inconclusive

What do the screens show for `Cc1ccc(NC(=O)CCN2CCN(C/C=C/c3ccccc3)CC2)cc1`?
MARV entry inh: 8.91µM*; VACV Venus inh: inconclusive; HCMV inh: -39.0; FMDV inh: inconclusive; Lassa entry inh: -29.6%

Results for Cc1ccc(-c2cc(C(=O)NCc3cnn(C)c3C)c3ccccc3n2)cc1C ?
MARV entry inh: inconclusive; VACV Venus inh: -7.7%; HCMV inh: 45.5; FMDV inh: 6.7%; Lassa entry inh: -15.9%[46.1 µM]; VACV mCherry inh: -13.4%

Results for Cc1sc2ncn(CCn3cnc4sc(C)c(C)c4c3=O)c(=O)c2c1C ?
MARV entry inh: inconclusive; VACV Venus inh: -14.9%; HCMV inh: inconclusive; FMDV inh: 20µM*; Lassa entry inh: -15.3%

Results for COc1ccc(NCc2nnc(SCC(=O)c3ccc(OC)cc3)o2)cc1 ?
MARV entry inh: inconclusive; HCMV inh: -7.9; FMDV inh: 0.0%; Lassa entry inh: 1.1%

How did Cc1cc(-c2ccc(C)c(S(=O)(=O)N(Cc3cccs3)C(C)C)c2)on1 do in these assays?
VACV Venus inh: inconclusive; HCMV inh: -77.0*; FMDV inh: 0.0%; Lassa entry inh: -29.8%[46.1 µM]; VACV mCherry inh: -4.3%

What do the screens show for `CCC(=O)NCc1csc(-c2cccs2)n1`?
MARV entry inh: inconclusive; VACV Venus inh: -15.3%; HCMV inh: -70.3*; FMDV inh: 45.2%; Lassa entry inh: inconclusive; VACV mCherry inh: -12.6%

Results for COC(=O)C1CCN(Cc2ccc3c(c2)CN(C(=O)c2ccc4nc(C)c(C)nc4c2)CCO3)CC1 ?
VACV Venus inh: -1.9%; FMDV inh: -1.4%; VACV mCherry inh: -11.8%

How did OC1CCCN(Cc2cn(Cc3ccccc3)nc2-c2cc3ccccc3o2)C1 (stereo unspecified) do in these assays?
MARV entry inh: 25.9µM*; VACV Venus inh: -14.4%; HCMV inh: -25.2; FMDV inh: -5.6%; Lassa entry inh: -1.1%; VACV mCherry inh: -6.7%

How did COc1ccc(Cc2[nH]n3c(=O)cc(C)nc3c2-c2ccccc2)cc1 do in these assays?
MARV entry inh: inconclusive; VACV Venus inh: -16.8%; HCMV inh: -36.3; FMDV inh: -12.4%; Lassa entry inh: -6.7%[46.1 µM]; VACV mCherry inh: inactive

What do the screens show for `CN(C)CCCNc1nc2sc3c(c2c(=O)n1CCc1ccccc1)CCCCC3`?
MARV entry inh: 7.08µM*; VACV Venus inh: -12.5%; HCMV inh: inconclusive; FMDV inh: -7.3%; Lassa entry inh: inconclusive; VACV mCherry inh: -10.9%

How did COc1ccc(-c2cccc(NS(=O)(=O)c3cc(C)c(Cl)cc3C)c2)nn1 do in these assays?
VACV Venus inh: -10.1%; HCMV inh: -16.5; FMDV inh: 23.5%; Lassa entry inh: -19.5%[46.1 µM]; VACV mCherry inh: -5.8%
